From article PMC7862700, “An all-to-all approach to the identification of sequence-specific readers for epigenetic DNA modifications on cytosine”

What was measured:
Experiment in all cases: DAPPL (digital affinity profiling via proximity ligation, sequencing); 10 mM Tris-HCl pH 7.5, 50 mM NaCl, 1 mM DTT, 4% glycerol, room temperature, 30 min; GST-TFs on glutathione beads, 16-mer random dsDNA library, 0.1% formaldehyde crosslink after washing; high values mean tight binding
Details in all cases: protein: recombinant; tags: N-terminal GST; dsDNA, one strand shown
[1] = molecular target: T1, ETV3L (Homo sapiens, UniProt Q6ZN32 1-361)
T1 sequence: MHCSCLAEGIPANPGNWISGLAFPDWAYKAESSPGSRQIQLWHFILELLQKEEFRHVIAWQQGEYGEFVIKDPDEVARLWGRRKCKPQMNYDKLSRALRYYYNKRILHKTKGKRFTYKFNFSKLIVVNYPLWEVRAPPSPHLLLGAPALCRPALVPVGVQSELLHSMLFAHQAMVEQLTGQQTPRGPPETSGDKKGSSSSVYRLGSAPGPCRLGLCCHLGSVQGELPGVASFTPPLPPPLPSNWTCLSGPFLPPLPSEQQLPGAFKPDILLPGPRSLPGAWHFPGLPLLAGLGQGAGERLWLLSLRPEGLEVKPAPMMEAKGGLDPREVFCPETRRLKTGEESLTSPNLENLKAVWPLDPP
Outline: (§1)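 Binding signal is given per hexamer as its read frequency for a factor divided by its frequency in the tag-only sample. GST-fused human transcription factors were expressed in yeast, captured on glutathione beads, barcoded with DNA and pooled with that sample, then incubated with 200 nmole of a 16-mer random double-stranded DNA library in Tris/NaCl/DTT/glycerol buffer for 30 min at room temperature. The pools were then washed, crosslinked, proximity-ligated, amplified by PCR and sequenced on an Illumina NextSeq500.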

[2] = molecular target: T2, ETS2 (Homo sapiens, UniProt P15036 1-469)
T2 sequence: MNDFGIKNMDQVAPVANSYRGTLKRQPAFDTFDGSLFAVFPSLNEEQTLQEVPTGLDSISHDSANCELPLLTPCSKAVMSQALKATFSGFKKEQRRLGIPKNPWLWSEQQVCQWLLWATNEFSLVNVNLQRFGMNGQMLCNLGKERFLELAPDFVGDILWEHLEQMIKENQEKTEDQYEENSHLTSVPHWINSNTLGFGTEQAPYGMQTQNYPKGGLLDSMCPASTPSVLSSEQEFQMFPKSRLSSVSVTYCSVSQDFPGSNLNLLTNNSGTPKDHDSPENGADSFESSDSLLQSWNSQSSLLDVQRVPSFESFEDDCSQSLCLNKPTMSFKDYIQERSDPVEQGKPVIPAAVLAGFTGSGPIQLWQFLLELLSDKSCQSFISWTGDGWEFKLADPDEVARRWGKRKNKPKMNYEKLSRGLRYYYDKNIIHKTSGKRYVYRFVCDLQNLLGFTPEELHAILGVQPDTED
Outline: as §1

[3] = molecular target: T3, SPDEF (Homo sapiens, UniProt O95238 1-335)
T3 sequence: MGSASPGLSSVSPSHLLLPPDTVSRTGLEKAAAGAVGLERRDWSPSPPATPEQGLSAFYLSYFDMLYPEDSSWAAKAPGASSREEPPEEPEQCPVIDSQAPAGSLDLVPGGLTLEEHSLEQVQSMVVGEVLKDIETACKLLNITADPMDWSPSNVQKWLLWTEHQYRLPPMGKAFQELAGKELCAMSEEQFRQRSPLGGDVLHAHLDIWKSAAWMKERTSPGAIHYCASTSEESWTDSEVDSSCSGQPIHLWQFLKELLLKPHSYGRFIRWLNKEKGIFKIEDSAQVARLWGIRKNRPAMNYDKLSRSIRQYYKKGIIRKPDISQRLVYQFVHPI
Outline: as §1

[4] = molecular target: T4, ETV7 (Homo sapiens, UniProt Q9Y603 1-341)
T4 sequence: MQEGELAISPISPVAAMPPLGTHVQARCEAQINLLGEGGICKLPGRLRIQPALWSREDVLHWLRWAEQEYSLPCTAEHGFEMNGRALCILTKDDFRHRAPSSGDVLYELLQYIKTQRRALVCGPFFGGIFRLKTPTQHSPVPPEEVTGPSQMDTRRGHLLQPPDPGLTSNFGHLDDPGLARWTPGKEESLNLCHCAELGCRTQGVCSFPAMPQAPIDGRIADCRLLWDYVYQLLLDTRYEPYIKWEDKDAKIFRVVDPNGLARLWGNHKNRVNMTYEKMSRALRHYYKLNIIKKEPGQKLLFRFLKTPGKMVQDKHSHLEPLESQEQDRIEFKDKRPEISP
Outline: as §1

[5] = molecular target: T5, ELF5 (Homo sapiens, UniProt Q9UKW6-2 1-255)
T5 sequence: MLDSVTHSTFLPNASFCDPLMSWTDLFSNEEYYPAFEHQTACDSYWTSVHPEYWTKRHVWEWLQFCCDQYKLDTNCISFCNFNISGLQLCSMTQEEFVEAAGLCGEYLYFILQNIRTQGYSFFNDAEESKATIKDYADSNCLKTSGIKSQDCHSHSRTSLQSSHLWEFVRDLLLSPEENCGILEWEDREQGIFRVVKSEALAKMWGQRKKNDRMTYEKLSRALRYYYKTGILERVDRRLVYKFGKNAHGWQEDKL
Outline: as §1

[6] = molecular target: T6, ETV3 (Homo sapiens, UniProt P41162-2 1-143)
T6 sequence: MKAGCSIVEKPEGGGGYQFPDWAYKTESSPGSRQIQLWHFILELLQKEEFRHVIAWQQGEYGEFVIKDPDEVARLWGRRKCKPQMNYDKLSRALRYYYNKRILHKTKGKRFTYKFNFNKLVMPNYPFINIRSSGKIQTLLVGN
Outline: as §1

[7] = molecular target: ETV6 (Homo sapiens, UniProt P41212 1-452)
Sequence of ETV6 (P41212 whole entry): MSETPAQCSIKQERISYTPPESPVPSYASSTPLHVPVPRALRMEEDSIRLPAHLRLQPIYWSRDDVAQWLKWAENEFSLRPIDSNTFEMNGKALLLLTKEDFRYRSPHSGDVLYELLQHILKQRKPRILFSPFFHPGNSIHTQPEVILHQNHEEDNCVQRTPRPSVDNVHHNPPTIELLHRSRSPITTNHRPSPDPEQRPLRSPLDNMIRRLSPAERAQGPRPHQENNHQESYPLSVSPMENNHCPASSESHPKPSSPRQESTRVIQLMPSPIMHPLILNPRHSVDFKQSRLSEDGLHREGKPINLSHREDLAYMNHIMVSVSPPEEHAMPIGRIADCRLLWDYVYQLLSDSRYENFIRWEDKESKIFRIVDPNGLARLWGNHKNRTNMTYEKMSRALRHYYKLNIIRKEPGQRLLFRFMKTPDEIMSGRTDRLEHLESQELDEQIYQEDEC
Outline: as §1

[8] = molecular target: T7, ERF (Homo sapiens, UniProt P50548 1-548)
T7 sequence: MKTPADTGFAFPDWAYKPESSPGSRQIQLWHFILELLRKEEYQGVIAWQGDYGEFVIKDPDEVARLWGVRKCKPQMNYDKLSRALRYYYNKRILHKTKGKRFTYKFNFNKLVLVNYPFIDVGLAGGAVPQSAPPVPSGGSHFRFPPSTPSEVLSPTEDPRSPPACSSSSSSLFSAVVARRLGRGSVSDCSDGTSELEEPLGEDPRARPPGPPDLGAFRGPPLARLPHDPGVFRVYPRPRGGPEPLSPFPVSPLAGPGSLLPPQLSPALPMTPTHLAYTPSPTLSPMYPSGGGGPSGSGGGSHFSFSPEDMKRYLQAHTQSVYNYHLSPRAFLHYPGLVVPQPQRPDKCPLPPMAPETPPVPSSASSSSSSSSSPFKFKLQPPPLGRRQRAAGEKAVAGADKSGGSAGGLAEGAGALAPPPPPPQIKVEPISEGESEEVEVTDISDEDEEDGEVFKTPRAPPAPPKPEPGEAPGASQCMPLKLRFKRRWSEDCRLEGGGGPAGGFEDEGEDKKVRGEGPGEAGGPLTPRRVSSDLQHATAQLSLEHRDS
Outline: as §1

Sequence	binding signal [1]	binding signal [2]	binding signal [3]	binding signal [4]	binding signal [5]	binding signal [6]	binding signal [7]	binding signal [8]
GTATCA	1.09 fold enrichment (6-mer frequency, TF over GST control)	1.05 fold enrichment (6-mer frequency, TF over GST control)	1.08 fold enrichment (6-mer frequency, TF over GST control)	1.04 fold enrichment (6-mer frequency, TF over GST control)	1.03 fold enrichment (6-mer frequency, TF over GST control)	1.09 fold enrichment (6-mer frequency, TF over GST control)	1.01 fold enrichment (6-mer frequency, TF over GST control)	–
CATAAA	1.06 fold enrichment (6-mer frequency, TF over GST control)	–	–	–	–	–	–	–
TGTGAC	1.22 fold enrichment (6-mer frequency, TF over GST control)	1.14 fold enrichment (6-mer frequency, TF over GST control)	1.2 fold enrichment (6-mer frequency, TF over GST control)	1.12 fold enrichment (6-mer frequency, TF over GST control)	1.1 fold enrichment (6-mer frequency, TF over GST control)	1.17 fold enrichment (6-mer frequency, TF over GST control)	1.07 fold enrichment (6-mer frequency, TF over GST control)	–
GTTAAT	1.11 fold enrichment (6-mer frequency, TF over GST control)	1.08 fold enrichment (6-mer frequency, TF over GST control)	1.09 fold enrichment (6-mer frequency, TF over GST control)	1.07 fold enrichment (6-mer frequency, TF over GST control)	1.1 fold enrichment (6-mer frequency, TF over GST control)	1.1 fold enrichment (6-mer frequency, TF over GST control)	1.06 fold enrichment (6-mer frequency, TF over GST control)	–
AATCGA	1.04 fold enrichment (6-mer frequency, TF over GST control)	–	–	1.08 fold enrichment (6-mer frequency, TF over GST control)	–	1.07 fold enrichment (6-mer frequency, TF over GST control)	1.01 fold enrichment (6-mer frequency, TF over GST control)	–
TCATGA	1.03 fold enrichment (6-mer frequency, TF over GST control)	1.04 fold enrichment (6-mer frequency, TF over GST control)	–	1 fold enrichment (6-mer frequency, TF over GST control)	1.05 fold enrichment (6-mer frequency, TF over GST control)	1.06 fold enrichment (6-mer frequency, TF over GST control)	–	–
TGCCCT	1.11 fold enrichment (6-mer frequency, TF over GST control)	1.21 fold enrichment (6-mer frequency, TF over GST control)	1.15 fold enrichment (6-mer frequency, TF over GST control)	1.08 fold enrichment (6-mer frequency, TF over GST control)	1 fold enrichment (6-mer frequency, TF over GST control)	1.1 fold enrichment (6-mer frequency, TF over GST control)	1.15 fold enrichment (6-mer frequency, TF over GST control)	–
ATAGGT	1.05 fold enrichment (6-mer frequency, TF over GST control)	–	1.05 fold enrichment (6-mer frequency, TF over GST control)	1.17 fold enrichment (6-mer frequency, TF over GST control)	–	1.06 fold enrichment (6-mer frequency, TF over GST control)	–	–
GCAATG	–	–	–	1.14 fold enrichment (6-mer frequency, TF over GST control)	–	1.03 fold enrichment (6-mer frequency, TF over GST control)	1.12 fold enrichment (6-mer frequency, TF over GST control)	1.02 fold enrichment (6-mer frequency, TF over GST control)
CAGATT	–	1.02 fold enrichment (6-mer frequency, TF over GST control)	–	–	–	1.03 fold enrichment (6-mer frequency, TF over GST control)	1.02 fold enrichment (6-mer frequency, TF over GST control)	–
TAAGCG	1.03 fold enrichment (6-mer frequency, TF over GST control)	1.05 fold enrichment (6-mer frequency, TF over GST control)	–	–	1.01 fold enrichment (6-mer frequency, TF over GST control)	1.05 fold enrichment (6-mer frequency, TF over GST control)	1.01 fold enrichment (6-mer frequency, TF over GST control)	–
CAAGGT	1.12 fold enrichment (6-mer frequency, TF over GST control)	1.11 fold enrichment (6-mer frequency, TF over GST control)	1.03 fold enrichment (6-mer frequency, TF over GST control)	1.1 fold enrichment (6-mer frequency, TF over GST control)	–	1.02 fold enrichment (6-mer frequency, TF over GST control)	1.01 fold enrichment (6-mer frequency, TF over GST control)	–
TCATAA	1 fold enrichment (6-mer frequency, TF over GST control)	1.01 fold enrichment (6-mer frequency, TF over GST control)	1.01 fold enrichment (6-mer frequency, TF over GST control)	–	1.02 fold enrichment (6-mer frequency, TF over GST control)	–	–	–
TCAACG	1.07 fold enrichment (6-mer frequency, TF over GST control)	1.13 fold enrichment (6-mer frequency, TF over GST control)	1.05 fold enrichment (6-mer frequency, TF over GST control)	1 fold enrichment (6-mer frequency, TF over GST control)	–	1.14 fold enrichment (6-mer frequency, TF over GST control)	–	–
CTAGGC	1.07 fold enrichment (6-mer frequency, TF over GST control)	1.01 fold enrichment (6-mer frequency, TF over GST control)	1 fold enrichment (6-mer frequency, TF over GST control)	1.2 fold enrichment (6-mer frequency, TF over GST control)	1.04 fold enrichment (6-mer frequency, TF over GST control)	1.09 fold enrichment (6-mer frequency, TF over GST control)	1.06 fold enrichment (6-mer frequency, TF over GST control)	–
AACGTT	1.11 fold enrichment (6-mer frequency, TF over GST control)	1.17 fold enrichment (6-mer frequency, TF over GST control)	1.12 fold enrichment (6-mer frequency, TF over GST control)	1.1 fold enrichment (6-mer frequency, TF over GST control)	1.16 fold enrichment (6-mer frequency, TF over GST control)	1.11 fold enrichment (6-mer frequency, TF over GST control)	1.19 fold enrichment (6-mer frequency, TF over GST control)	–
TGGCCC	1.07 fold enrichment (6-mer frequency, TF over GST control)	1.12 fold enrichment (6-mer frequency, TF over GST control)	1.03 fold enrichment (6-mer frequency, TF over GST control)	1.01 fold enrichment (6-mer frequency, TF over GST control)	1.02 fold enrichment (6-mer frequency, TF over GST control)	1.03 fold enrichment (6-mer frequency, TF over GST control)	1.06 fold enrichment (6-mer frequency, TF over GST control)	–
AAGGCT	1.02 fold enrichment (6-mer frequency, TF over GST control)	–	1.04 fold enrichment (6-mer frequency, TF over GST control)	1.06 fold enrichment (6-mer frequency, TF over GST control)	1.06 fold enrichment (6-mer frequency, TF over GST control)	1.04 fold enrichment (6-mer frequency, TF over GST control)	1.02 fold enrichment (6-mer frequency, TF over GST control)	–
